Screening data (PubChem BioAssay)
Shown are actives, neighbours in structure and some others; about 4.7% of the full set was active somewhere.
LMP1 NFkB inh = Epstein-Barr LMP1 NF-kappaB reporter inhibition; actives 0.69% (n = 350,000); inhibition, % at 12.5 µM; LMP1-induced NF-kappaB luciferase reporter cells, luminescence; AID 504558; in the data active = inhibition above about 41%;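 note: 0% = neutral control wells and 100% = reference inhibitor control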
TWEAK-Fn14 inh = inhibitors of TWEAK-Fn14 interaction signaling; TWEAK-stimulated Fn14 reporter cells, luciferase luminescence, 8 h; inhibition, % at 10 µM; actives 2% (n = 360,000); AID 1159606; in the data active = inhibition above about 50%
HSF1 activator = increases HSF-1 driven luciferase reporter signal; activation, % at 9 µM; actives 1.7% (n = 300,000); NIH3T3-HGL HSF-1 luciferase reporter, MG132, 8 h; 100% = twice DMSO control signal; AID 504408;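 active = mean replicate activation of at least 50% with a set share of replicates each reaching 50%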;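 note: 0% = median of the neutral control wells and 100% = twice that signal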
HSP90 inh = inhibitors of HSP90 luciferase refolding in rabbit reticulocyte lysate; luciferase refolding luminescence, 3 h; inhibition, % at 5.6 µM; actives 0.91% (n = 290,000); AID 1789;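 active = inhibition above the screen-wide mean plus 3 SD, computed separately per campaign, cut at about 16% in these data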;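 note: 0% = DMSO wells and 100% = 60 µM geldanamycin wells; inhibitors lower the luminescence because luciferase stays unfolded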
TROY signal inh = inhibitors of TROY-dependent NF-kB signaling; Q293 LMP1-TROYcd NF-kB luciferase reporter, 4 h; inhibition, % at 10 µM; actives 0.98% (n = 360,000); AID 1347056;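 active = compounds whose plate-normalised and pattern-corrected inhibition of the luciferase reporter signal at the single screening dose is 50% or more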
HSF1 inhib = HSF1 inhibition | NIH3T3-HGL HSE-luciferase, MG132-induced, luminescence 8 h; active compounds read low | activity change, negative = inhibition, % at 7.5 µM (by protocol) | actives 0.77% (n = 300,000) | AID 2098;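 active = more than half of replicate wells show activity change below -50%, luminescence cut by over half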;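 note: luciferase reports HSF-1 transcriptional activity via heat shock element; 0% = median of DMSO wells and -100% = zero luminescence signal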
The depositor's hits bear a star.

Cc1sc(NC(=O)/C=C/c2ccc3c(c2)OCO3)nc1-c1ccccc1 was read as LMP1 NFkB inh 6, TWEAK-Fn14 inh 88*, HSF1 activator 6, HSP90 inh -1, TROY signal inh 27 and HSF1 inhib 3.
For CCn1c2ccccc2c2nnc(SCC(=O)Nc3c(C)n(C)n(-c4ccccc4)c3=O)nc21 the results were LMP1 NFkB inh -1, TWEAK-Fn14 inh 13, HSF1 activator -27, HSP90 inh 0, TROY signal inh -3 and HSF1 inhib -8.
`Clc1ccc2nc(N3CCCCC3)sc2c1` gave LMP1 NFkB inh -16, TWEAK-Fn14 inh 23, HSF1 activator 56*, HSP90 inh 0, TROY signal inh -37 and HSF1 inhib 21.
`Clc1ccc(Cn2cc(/C=N/n3cnnc3)c3ccccc32)c(Cl)c1` gave LMP1 NFkB inh -2, TWEAK-Fn14 inh 54*, HSF1 activator 21, HSP90 inh -1, TROY signal inh 46 and HSF1 inhib 8.
For O=C(Cn1nc(-c2ccccc2)ccc1=O)N1CCOCC1 the results were LMP1 NFkB inh 6, TWEAK-Fn14 inh -14, HSF1 activator 4, HSP90 inh -2, TROY signal inh -3 and HSF1 inhib 0.
O=c1c2ccccc2sn1-c1ccc(Cl)cc1Cl was read as LMP1 NFkB inh 3, TWEAK-Fn14 inh -30 and TROY signal inh 19.
C(=N\N1CCN(Cc2cccc3ccccc23)CC1)/c1cccnc1 was read as LMP1 NFkB inh 1, TWEAK-Fn14 inh 0, HSF1 activator 62*, HSP90 inh -5, TROY signal inh 6 and HSF1 inhib 16.
`COc1ccc(CNC(=O)c2sc(=O)n(Cc3ccc(-c4ccccc4)cc3)c2C)cc1OC` gave TWEAK-Fn14 inh 61* and TROY signal inh 41.
Screening N#Cc1ccc(-c2cccc3nccn23)cc1 returned TWEAK-Fn14 inh -8 and TROY signal inh -13.
`Cc1ccc(-c2nc(N)sc2-c2ccccc2)cc1C` gave LMP1 NFkB inh -59, TWEAK-Fn14 inh 86*, HSF1 activator 22, HSP90 inh -5, TROY signal inh 53* and HSF1 inhib 0.
`CCCCN(CC)C(=O)c1cc2cc3ccc(OC)cc3nc2o1` gave LMP1 NFkB inh -18, TWEAK-Fn14 inh -36, HSF1 activator 4, HSP90 inh 1, TROY signal inh -22 and HSF1 inhib 5.
For Cc1ccc(NCCC(=O)c2cccs2)cc1 the results were LMP1 NFkB inh -46, TWEAK-Fn14 inh -22, HSF1 activator 13, HSP90 inh 7, TROY signal inh -17 and HSF1 inhib 17.
`Cc1c(Cl)cccc1NC(=O)Nc1cnccn1` gave LMP1 NFkB inh -13, TWEAK-Fn14 inh 10, HSF1 activator -72, HSP90 inh -6, TROY signal inh 13 and HSF1 inhib -64*.
For COc1ccc(-c2csc(NC(=O)C3=NN(c4ccccc4)C(=O)CC3)n2)cc1 the results were LMP1 NFkB inh 8, TWEAK-Fn14 inh 88*, HSF1 activator -10, HSP90 inh 3, TROY signal inh 36 and HSF1 inhib -1.
Screening CN1CCN(C(=O)/C(=C/c2cccc([N+](=O)[O-])c2)NC(=O)c2ccccc2)CC1 returned LMP1 NFkB inh 2, TWEAK-Fn14 inh 55*, HSF1 activator -9, HSP90 inh -1, TROY signal inh 21 and HSF1 inhib -14.
C=CCn1c(/N=C/c2ccc(N(C)C)cc2)nc2ccccc21 was read as LMP1 NFkB inh -10, TWEAK-Fn14 inh -4, HSF1 activator 10, HSP90 inh -3, TROY signal inh 9 and HSF1 inhib -4.
Screening COc1ccc(COc2ccccc2C(=O)NCc2ccccc2)cc1F returned LMP1 NFkB inh 22, TWEAK-Fn14 inh 69*, HSF1 activator 19, HSP90 inh 0, TROY signal inh 47 and HSF1 inhib 1.
Cc1cc(Br)cn2c(Cc3ccsc3)c(C3CCCCC3)nc12 was read as TWEAK-Fn14 inh 7 and TROY signal inh -7.
`COc1ccc(C(=O)CSc2nc(C)cc(=O)[nH]2)cc1C` gave LMP1 NFkB inh 2, TWEAK-Fn14 inh 0, HSF1 activator -81, HSP90 inh 2, TROY signal inh 8 and HSF1 inhib -76*.
